Compound activity as filed in PubChem.
hcDAF-12 act: H. contortus DAF-12 activation, primary screen; actives 1.4% (n = 370,000); AID 652067; activation, % at 6.8 µM; HEK293 hcDAF-12 lit1-tk-luc reporter, luminescence; 0% DMSO, 100% Δ7-dafachronic acid;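 active means activation above the mean of all tested compounds plus 3 SD, cut at about 5.5% in these data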;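 further: 100% = response to 3 µM Δ7-dafachronic acid high control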
DAX1 inh-1: inhibitors of DAX1 repression of SF-1 activated StAR promoter. HEK293T StAR-luciferase reporter, SF-1/DAX-1 repression relief. AID 652010. inhibition, % at 6.8 µM. actives 1.1% (n = 370,000);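 active means inhibition above the mean over all tested compounds plus 3 SD, cut at about 3.6% in these data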;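 further: 0% = DAX-1 cells with DMSO and 100% = cells lacking DAX-1 with DMSO; higher inhibition means more luminescence from relief of DAX-1 repression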
DAX1 inh-2: NR0B1 (DAX1) inhibition | HEK293 Gal4-DAX1 luciferase reporter, luminescence | inhibition, % at 6.75 µM | actives 0.99% (n = 340,000) | P51843;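 active means inhibition above the mean over all tested compounds plus 3 SD, cut at about 4.2% in these data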;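 further: 0% = DAX1-transfected cells with DMSO and 100% = empty-vector control cells with DMSO; inhibition shows as a rise in luminescence from relieved DAX1 repression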
Target sequence (P51843 207-470 limits assumed): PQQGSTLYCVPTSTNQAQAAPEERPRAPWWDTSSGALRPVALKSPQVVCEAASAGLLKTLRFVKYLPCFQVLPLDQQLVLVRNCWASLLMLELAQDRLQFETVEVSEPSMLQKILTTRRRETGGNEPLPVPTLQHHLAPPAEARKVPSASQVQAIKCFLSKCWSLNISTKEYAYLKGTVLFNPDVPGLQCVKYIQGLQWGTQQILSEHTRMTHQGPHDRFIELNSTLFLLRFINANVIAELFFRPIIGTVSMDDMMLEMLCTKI
ssDAF12 agonist: S. stercoralis DAF-12 activation, primary screen; HEK293 ssDAF-12/GRIP1 lit1-tk-luc reporter, luminescence; % of 3 µM dafachronic acid response; activation, % at 6.8 µM; actives 1% (n = 370,000); AID 652126;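 active means activation above the mean over all tested compounds plus 3 SD, cut at about 0.9% in these data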;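 further: 0% = DMSO-only wells and 100% = 3 µM delta7-dafachronic acid wells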
hgDAF12 agonist: hgDAF-12 agonism, primary luciferase screen | AID 687014 | activation, % at 6.8 µM | actives 1.8% (n = 370,000) | HEK293 GAL4-hgDAF12 UAS-luciferase reporter, agonist luminescence; normalized to butyrate control;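 active means activation above a cutoff set at the mean of all screened compounds plus 3 SD, cut at about 10% in these data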;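 further: 0% = DMSO wells and 100% = sodium butyrate wells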
Active calls of the source: *; · = no result given. An excerpt weighted towards active compounds, which were near 4.1% of everything screened.

SMILES	hcDAF-12 act	DAX1 inh-1	DAX1 inh-2	ssDAF12 agonist	hgDAF12 agonist
CC1CCC(NC(=O)c2ccc(S(C)(=O)=O)cc2)CC1 (stereo unspecified)	0	1	0	6.4*	3
S=C(Nc1ccc2c(c1)OCO2)NC1CCN(Cc2ccccc2)CC1	1	-1	4.7*	-2	0
O=C(NC(=S)NCc1nc2ccccc2[nH]1)c1ccccc1F	6.3*	2	2	0	8
O=C(/C=C/Nc1ccc(F)cc1)c1ccc(Br)cc1	3	3	2	0	11*
COc1cccc(NC(=S)NC(=O)Cc2ccccc2)c1	0	0	5.6*	-1	1
Cc1cc(C)c2c(N)c(C(=O)Nc3ccccc3F)sc2n1	2	2	5.3*	-1	11*
Cc1cccc(C(=O)Nc2cccc3cccnc23)c1	5	0	1	1	7
O=C(/C=C/Nc1ccc(S(=O)(=O)Nc2ncccn2)cc1)c1cccs1	4	1	5.7*	-1	8
CCn1c(CNC(=O)c2ccc(Cl)cc2)nnc1SCC(=O)N1CCOCC1	0	4.5*	1	-1	0
O=C(Nc1ccc(F)cc1)c1ccccc1F	6.3*	2	1	-1	4
COCCNC(=O)C(=O)NNC(=O)c1ccccc1OC	4	0	-1	1.5*	3
COc1cc(-c2cnc3c(NC=O)cc(-c4ccccc4Cl)cn23)cc(OC)c1OC	1	4.2*	·	-1	-8
O=C(CCCCCN1C(=O)C2C3C=CC(C3)C2C1=O)Nc1cc(F)cc(F)c1 (stereo unspecified)	-4	-3	·	-2	-5
CC(=O)NC(CC(=O)OCC(=O)c1c(N)n(CC(C)C)c(=O)n(C)c1=O)c1ccccc1 (stereo unspecified)	0	-3	-2	-1	-1
O=C(/C=C/Nc1ccc(F)c(F)c1)c1ccc(Br)cc1	5	3	1	-1	12*
Cc1cccc(OCC(=O)Nc2nnc(-c3ccco3)s2)c1	0	0	-1	-1	-1
Cc1ccn2c(Nc3ccc4c(c3)OCO4)c(-c3ccccn3)nc2c1	6.0*	1	-2	-1	0
CN=C1S/C(=C\c2cc(C)n(-c3ccccc3F)c2C)C(=O)N1C	-3	-2	1	-3	-6
CCc1ccc2oc(C(=O)Nc3cccnc3)c(C)c2c1	·	·	5.1*	·	·
O=C(CSc1ccc2nnc(CCNC(=O)c3ccccc3)n2n1)NCc1ccco1	-1	3.9*	0	0	-1
O=C(Nc1ccc(Oc2ccccc2)nc1)C1CCCCN1Cc1ccc(O)cc1 (stereo unspecified)	3	3.9*	1	0	5
CCOC(=O)c1ccc(N/C=C\C(=O)c2cccc(OC)c2)cc1	4	1	-2	-1	0
Cc1ccc(NC(=O)CN(C)C(=O)C2CCC2)cc1	0	1	2	-1	-1
O=C(Nc1cccc(Cl)c1)NN(c1ccccc1)C1CCS(=O)(=O)C1 (stereo unspecified)	-1	0	·	-2	7
COc1ccc(/C=N/NC(=S)Nc2c(C)n(C)n(-c3ccccc3)c2=O)cc1OC	-1	0	5.4*	-1	0
SMILES	hcDAF-12 act	DAX1 inh-1	DAX1 inh-2	ssDAF12 agonist	hgDAF12 agonist
COCCNC(=O)C1(C)CCCN(Cc2ccccc2N(C)C)C1 (stereo unspecified)	-1	0	·	-2	2
COc1ccc(NC(=O)CN2CCN(c3ccccc3)CC2)cc1	0	-1	0	-1	12*
O=C(NCC(F)(F)F)C1C(=O)Nc2ccccc2C(=O)N1C1CCCC1 (stereo unspecified)	1	1	·	-2	-1
COC(=O)c1cc(=O)n(Cc2ccc3c(c2)OCO3)c(=Nc2ccc(F)cc2)s1	1	1	1	-1	2
CC(NC(=O)Nc1ccc(Cl)cc1)C(c1cccs1)N1CCOCC1 (stereo unspecified)	-1	-1	0	1.5*	-1
CC1CCN(CCCNC(=O)c2cc3c(=O)n(C)c4ccccc4c3n2C)CC1	3	4.7*	6.0*	-1	2
O=C(/C=C/c1ccc(Br)cc1)N1CCN(c2cccc(C(F)(F)F)c2)CC1	6.4*	2	-1	-1	-2
CS(=O)(=O)c1cc([N+](=O)[O-])c(Sc2nc3ccccc3[nH]2)c([N+](=O)[O-])c1	1	0	1	0	2
COc1ccc(NC(=O)c2c(C)nn(-c3ccccc3)c2Cl)cc1	1	0	5.1*	-1	2
Cc1ccccc1C(=O)Nc1nnc(SCC(=O)NCc2ccco2)s1	5.9*	8.0*	1	0	12*
CC(Sc1nnc(N)s1)C(=O)Nc1ccc2c(c1)OCO2 (stereo unspecified)	0	-1	1	-1	2
CC(CN1CCOCC1)OC(=O)c1ccc2c(c1)OCCO2 (stereo unspecified)	4	1	2	0	11*
CCOc1ccc(OCC(=O)Nc2ccc(OC)cc2[N+](=O)[O-])cc1	0	0	-1	-2	1
CC(C)CNC(=O)OCc1cn(Cc2ccc(F)c(F)c2)nn1	-1	1	·	0	0
C(=N\Nc1nccc(-c2cccnc2)n1)/c1ccccc1	2	1	·	-1	7
CCOC(=O)[C@]12CCCC3=C1N(CCC3)C(=O)[C@@H](CC(=O)NCCCOC)C2	-1	0	·	0	1
O=c1c2cc(N3CCOCC3)ccc2[nH]c(=S)n1CC1CCCO1 (stereo unspecified)	0	0	0	0.9*	3
CCN(CC)S(=O)(=O)c1ccc(N2CCOCC2)c(NS(=O)(=O)c2cc(C(C)(C)C)ccc2C)c1	-3	0	-1	-1	-2
COc1ccc(C(=O)COC(=O)C2COc3ccccc3O2)c(OC)c1 (stereo unspecified)	1	0	3	-1	2
COC(=O)C1=C(C)N(Cc2ccc(F)cc2)C(=S)NC1c1ccc(Cl)cc1 (stereo unspecified)	-2	0	·	-1	3
COc1cccc(NC(=O)Cn2nnc(C(=O)Nc3ccccc3)c2N)c1	-1	-1	-1	1	2
CN(C)c1ccc(C=C2C(=O)OC(C)(C)OC2=O)cc1	-1	-1	1	0	1
COC(=O)C1=C(C)N(Cc2ccccc2)C(=S)NC1c1ccc(Br)cc1 (stereo unspecified)	0	-1	·	-1	-5
O=C(CN1CCN(S(=O)(=O)c2ccc(Cl)cc2)CC1)NC1CCCC1	0	3.8*	-1	-1	0
CC(C)(C)c1cc(NC(=O)c2c(F)cccc2Cl)n(-c2ccccc2)n1	0	-1	4.5*	-1	-1
